# TIM10 inh: growth inhibitors of TIM10 yeast strain; S. cerevisiae TIM10 strain growth, BacTiter-Glo luminescence, 24 h; inhibition, % at 10 µM; 330,000 compounds, 1.4% hits; AID 463195;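 active = inhibition of 40% or more at the single tested concentration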;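 note: wild-type TIM10 isogenic control strain grown at permissive 25 °C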
# NLRP3 yeast inh: blocks the NALP3 inflammasome reconstituted in yeast; Yeast reconstituted NLRP3/ASC/caspase-1, beta-gal luminescence, 24 h; inhibition, % at 10 µM; 330,000 compounds, 0.39% hits;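 active = inhibition of 50% or more; inactive = inhibition below 50%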
# SKKanGAS inh: inhibitors of SKKanGAS S. pyogenes growth in kanamycin (SK-promoter or general growth effect). BacTiter-Glo, 6 h. inhibition, % at 7.5 µM. 300,000 compounds, 1.3% hits. AID 1662;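 active = mean replicate score, as percent of positive control median, at least 50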;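 note: strain carries kanamycin resistance gene driven by streptokinase promoter and grows in 40 µg/ml kanamycin; loss of luminescence reflects streptokinase promoter inhibition or plain growth inhibition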
# PfHsp90 yeast 2: inhibits growth of yeast expressing Plasmodium falciparum Hsp90. 310,000 compounds, 0.32% hits. AID 504621. S. cerevisiae expressing PfHsp90, BacTiter-Glo ATP, 48 h; yeast lacking PDR1 and PDR3 efflux regulators. inhibition, % at 9.4 µM;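 active = every replicate shows inhibition above about 80%, whatever the replicate mean, limit read from the data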
# tim23-1 inh: tim23-1 yeast growth inhibition. inhibition, % at 20 µM. AID 463212. S. cerevisiae tim23-1 growth, BacTiter-Glo luminescence, 24 h. 330,000 compounds, 1.3% hits;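 active = growth inhibition of the mutant yeast at or above 50%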;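 note: temperature-sensitive mutant grown at 25 °C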
# tim10-1 inh: tim10-1 yeast growth inhibition; inhibition, % at 20 µM; S. cerevisiae tim10-1 ts strain growth, BacTiter-Glo, 24 h; 330,000 compounds, 2.2% hits; AID 463190;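 active = inhibition of at least 40%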;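 note: mutant grown at 25 °C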
# tim10-1 confirm: confirmation of tim10-1 mutant yeast growth inhibitors; shares compounds with tim10-1 inh; AID 463213; S. cerevisiae tim10-1 ts strain growth, BacTiter-Glo, 24 h; 7,400 compounds, 56% hits; inhibition, % at 20 µM;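 active = inhibition of yeast growth at or above a set limit in either of two repeat tests at 20 µM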;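 note: tim10-1 mutant grown at permissive 25 °C to find synthetic lethal compounds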
# Hits are given with their value; – = inactive; · = not tested or not shown. Hits are enriched below; roughly 4.6% of the tested compounds scored in any of these assays.
SMILES,TIM10 inh,NLRP3 yeast inh,SKKanGAS inh,PfHsp90 yeast 2,tim23-1 inh,tim10-1 inh,tim10-1 confirm
Cc1sc(NC(=O)c2cc(-c3ccccc3)nc3ccccc23)c(C(N)=O)c1C,–,–,–,–,–,41,–
Cc1noc(NS(=O)(=O)c2ccc(NC(=O)Nc3ccc(Cl)c(Cl)c3)cc2)c1C,–,–,–,–,–,46.3,38.0
COc1ccc(CNC(=O)Cn2nc(C(F)(F)F)c3c2CCC3)cc1,–,–,–,–,–,42,–
CCOc1c2c(nc3ccc(Cl)cc13)CCC2,–,–,–,–,–,41,32
Cc1ccc2c(c1)C(=O)CC(c1ccc3c(c1)OCCO3)O2 (configuration not stated),–,–,–,–,–,–,·
Cc1ccccc1NC1=C(Cl)C(=O)OC1OC(=O)c1ccccc1C (configuration not stated),–,–,–,–,–,40,–
CCC(C(=O)N1CCN(c2ccccc2OC)CC1)c1ccccc1 (configuration not stated),–,–,–,–,–,42.3,–
O=C(Nc1cccc(S(=O)(=O)Nc2ccc(Cl)cc2)c1)c1cc2c(s1)CCCC2,–,–,65,–,–,40,–
O=C(Nc1cc([N+](=O)[O-])ccc1Cl)C(Sc1ccccc1)c1ccccc1 (configuration not stated),–,–,–,–,–,–,·
COc1ccc(CNC(=O)COC(=O)CCN2C(=O)C3CC=CCC3C2=O)cc1OC (configuration not stated),–,–,·,–,–,–,·
Cc1ccc(C)c(OC(=O)c2cccc(S(=O)(=O)N3CCN(C)CC3)c2)c1,–,–,–,–,–,42.1,–
Cc1cccc(Cc2cnc(N3C(=N)SC(c4ccccc4)C3=O)s2)c1 (configuration not stated),–,–,106.4,–,–,44.5,30.1
O=C(c1ccc(-c2ccccc2)cc1)N1CCN(C(=O)c2ccco2)CC1,–,–,–,–,–,–,·
COC(=O)CCC(=O)OC1(C)C(=O)C2=CN(Cc3ccc(OC)cc3)C(c3ccc(OC)cc3)=CC2=C(Br)C1=O (configuration not stated),–,–,–,–,–,–,·
CCc1nnc(NC(=O)c2cc(-c3ccccn3)nc3ccc(Br)cc23)s1,–,–,–,–,–,83,–
Cc1cc(C(F)(F)F)n(-c2nc(C(=O)N/N=C/c3ccc(F)cc3)cs2)n1,–,–,–,·,–,42,–
CN(C)c1ccc(-c2nnn(CC(=O)NCc3ccc4c(c3)OCO4)n2)cc1,–,–,–,–,–,–,·
Cc1cc(C(=O)OCC(=O)N2CCc3ccccc32)ccc1[N+](=O)[O-],–,–,·,·,–,–,·
CCCCCCN(C(=O)CCCCCN1C(=O)NC(c2ccc(-c3ccccc3)cc2)C(C(=O)OCc2ccccc2)=C1C)C(C)C(=O)NCCCC (configuration not stated),–,–,–,·,–,–,·
CCOC(=O)C1=C(C)N=C2c3ccccc3C(=O)C2C1c1ccc(Cl)cc1 (configuration not stated),–,–,–,–,–,–,·
CCOc1cc(/C=N/NC(=O)CN2CCOCC2)ccc1OCc1ccc(Cl)cc1,–,–,–,–,–,42,–
Cc1nn(Cc2ccc(Cl)cc2)c(C)c1NC(=O)c1c(-c2ccccc2)noc1C,–,–,–,·,–,43.4,43.5
CCOC(=O)Cc1csc(N/N=C/c2ccccc2)n1,–,–,–,–,–,41.3,–
N#Cc1nc(Cl)c(Cl)c(NN)c1Cl,–,–,–,–,–,–,·
Cn1c(=O)c2c(nc(SCC(=O)NCc3ccc4c(c3)OCO4)n2Cc2ccc(Cl)cc2)n(C)c1=O,–,–,–,·,–,40.7,–
SMILES,TIM10 inh,NLRP3 yeast inh,SKKanGAS inh,PfHsp90 yeast 2,tim23-1 inh,tim10-1 inh,tim10-1 confirm
COc1ccc(-c2cn3cccnc3n2)cc1NC(=O)C(C)Oc1ccccc1 (configuration not stated),–,–,–,–,–,46,–
CCN1C(=O)C(CC(=O)Nc2ccc(OC)cc2)N(CCc2ccc(OC)cc2)C1=S (configuration not stated),–,–,–,–,–,47.2,31.8
COc1ccc(/C=C2\SC(N)=NC2=O)cc1,–,–,–,–,–,–,·
O=C(N/N=C1\CCCc2ccccc21)c1ccc([N+](=O)[O-])cc1,–,–,–,–,–,46.1,–
COc1cccc(-c2nc(NCC3CCCO3)c3ccccc3n2)c1O (configuration not stated),–,–,–,–,–,–,·
COc1ccc(/C=N/NC(=O)c2ccoc2C)cc1OC,–,–,–,–,–,–,·
N/C(=N\OCc1ccc([N+](=O)[O-])cc1)c1ccncc1,–,–,–,–,–,–,·
O=C(COC(=O)c1ccc(F)cc1F)Nc1cc(S(=O)(=O)N2CCOCC2)ccc1Cl,–,–,·,–,–,–,·
O=[N+]([O-])c1ccc(Nc2ccc(Cl)cc2)nc1,–,–,–,–,–,59,42
Cc1ccc(C)c(NC(=O)CCc2nnc3ccc(N4CCCCC4)nn23)c1,–,–,–,–,–,–,·
COc1ccc(S(=O)(=O)NCCc2c[nH]c3ccc(C)cc23)cc1,–,–,–,–,–,–,·
C=CCN1C(=O)c2ccc(C(=O)NCCc3ccc(F)cc3)cc2C1=O,–,–,–,–,–,–,·
Cc1nc2cc(Cl)ccc2n1-c1ccccc1,–,–,–,–,–,47,–
Cc1sc(NC(=O)c2ccco2)c(C(c2ccc(F)cc2)N2CCN(C)CC2)c1C (configuration not stated),–,–,–,·,–,56.3,–
CC1CCCC(NC(=O)COC(=O)c2ccccc2[N+](=O)[O-])C1C (configuration not stated),–,–,–,–,–,–,·
O=C(N/N=C/c1ccccn1)c1cc(-c2ccc(Br)cc2)nc2ccccc12,–,–,107,106,–,44,–
C[C@H](CO)N1C[C@H](C)[C@@H](CN(C)S(C)(=O)=O)Oc2ccc(NC(=O)C3CC3)cc2C1=O,–,–,·,–,–,–,·
CCOC(=O)C1=C(C)OC(N)=C(C#N)C1c1c(C)nn(-c2ccccc2)c1Cl (configuration not stated),–,–,–,–,–,52.6,34.5
Cc1nc(-c2ccccc2)sc1-c1n[nH]c(=S)n1C,–,–,–,·,–,47.8,–
O=S(=O)(c1ccc(NC(=S)N/N=C/c2c3ccccc3cc3ccccc23)cc1)N1CCOCC1,–,–,·,–,–,50.2,29.5
CCCc1cc(=O)oc2cc(OCC(=O)NCCCN3CCCC3=O)ccc12,–,–,–,–,–,–,·
COc1ccc2nc(N)sc2c1,–,–,–,·,–,–,·
CCCCNC(=S)N1CCn2cccc2C1c1ccc(F)cc1 (configuration not stated),–,–,–,–,–,43.7,–
COc1ccc(OC)c(-c2cc(C(=O)Nc3c(C)nn(Cc4ccc(Cl)cc4)c3C)no2)c1,–,–,–,·,–,42.7,32.4
c1ccc(Sc2nc(N3CCCCC3)nc(N3CCCCC3)n2)nc1,–,–,–,·,–,41.2,–

# Bioassay records (PubChem)
